# Reference: article PMC7862700, “An all-to-all approach to the identification of sequence-specific readers for epigenetic DNA modifications on cytosine”
# Key:
# Assay in all cases: DAPPL (digital affinity profiling via proximity ligation, sequencing); 10 mM Tris-HCl pH 7.5, 50 mM NaCl, 1 mM DTT, 4% glycerol, room temperature, 30 min; GST-TFs on glutathione beads, 16-mer random dsDNA library, 0.1% formaldehyde crosslink after washing; high values mean tight binding
# [1] = biological target: T1, FLI1 (Homo sapiens, UniProt Q01543 1-452); conditions: protein: recombinant; tags: N-terminal GST; dsDNA, one strand shown
# T1 sequence: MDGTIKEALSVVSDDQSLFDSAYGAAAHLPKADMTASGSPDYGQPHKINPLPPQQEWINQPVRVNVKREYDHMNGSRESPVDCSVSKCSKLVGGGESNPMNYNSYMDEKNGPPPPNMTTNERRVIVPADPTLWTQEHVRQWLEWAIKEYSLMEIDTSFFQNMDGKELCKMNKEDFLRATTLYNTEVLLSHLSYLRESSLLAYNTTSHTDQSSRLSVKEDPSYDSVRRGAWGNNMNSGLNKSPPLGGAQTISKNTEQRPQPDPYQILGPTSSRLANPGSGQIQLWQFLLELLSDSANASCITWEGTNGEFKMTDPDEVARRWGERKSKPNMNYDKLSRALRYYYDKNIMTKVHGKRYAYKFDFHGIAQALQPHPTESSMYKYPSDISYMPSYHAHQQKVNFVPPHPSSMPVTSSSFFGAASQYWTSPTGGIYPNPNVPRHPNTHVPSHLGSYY
# How it was run: (§1)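 After expression in yeast as GST fusions, human transcription factors were bound to glutathione beads, DNA-barcoded and mixed with a tag-only sample. The pools were incubated with 200 nmole of a 16-mer random double-stranded DNA library in Tris/NaCl/DTT/glycerol buffer (30 min, room temperature), washed and crosslinked with 0.1% formaldehyde. Proximity ligation with BsaI/T4 ligase ran for 1 h at 37 °C, before PCR amplification and sequencing on an Illumina NextSeq500. Binding signal is a hexamer's read frequency for a factor divided by its frequency for the tag-only sample.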
# [2] = biological target: T2, ELK1 (Homo sapiens, UniProt P19419 1-428); conditions: protein: recombinant; tags: N-terminal GST; dsDNA, one strand shown
# T2 sequence: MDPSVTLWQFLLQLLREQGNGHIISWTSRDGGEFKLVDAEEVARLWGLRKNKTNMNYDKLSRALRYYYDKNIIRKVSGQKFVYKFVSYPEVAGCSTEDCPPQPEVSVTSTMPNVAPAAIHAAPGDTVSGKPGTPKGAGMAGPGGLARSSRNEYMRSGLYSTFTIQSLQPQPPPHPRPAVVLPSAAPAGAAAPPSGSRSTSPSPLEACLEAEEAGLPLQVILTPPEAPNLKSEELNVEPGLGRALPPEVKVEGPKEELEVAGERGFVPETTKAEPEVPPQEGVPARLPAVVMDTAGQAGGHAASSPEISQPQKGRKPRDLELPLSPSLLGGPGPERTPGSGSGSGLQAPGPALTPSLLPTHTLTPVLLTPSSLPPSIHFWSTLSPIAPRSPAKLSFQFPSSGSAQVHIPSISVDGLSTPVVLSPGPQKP
# How it was run: as §1
# [3] = biological target: T3, GABPA (Homo sapiens, UniProt Q06546 1-454); conditions: protein: recombinant; tags: N-terminal GST; dsDNA, one strand shown
# T3 sequence: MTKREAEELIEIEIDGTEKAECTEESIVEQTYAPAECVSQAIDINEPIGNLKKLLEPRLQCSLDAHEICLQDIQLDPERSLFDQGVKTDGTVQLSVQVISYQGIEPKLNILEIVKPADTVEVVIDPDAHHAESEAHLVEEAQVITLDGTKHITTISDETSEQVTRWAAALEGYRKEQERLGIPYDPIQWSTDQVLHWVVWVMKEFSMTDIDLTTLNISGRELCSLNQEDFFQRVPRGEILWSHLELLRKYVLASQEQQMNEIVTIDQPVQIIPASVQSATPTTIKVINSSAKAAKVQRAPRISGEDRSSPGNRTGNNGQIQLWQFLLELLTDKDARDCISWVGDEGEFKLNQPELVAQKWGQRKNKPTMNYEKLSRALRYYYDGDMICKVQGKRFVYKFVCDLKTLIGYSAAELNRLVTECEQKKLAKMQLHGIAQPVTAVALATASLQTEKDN
# How it was run: as §1
# [4] = biological target: T4, ERG (Homo sapiens, UniProt P11308 1-479); conditions: protein: recombinant; tags: N-terminal GST; dsDNA, one strand shown
# T4 sequence: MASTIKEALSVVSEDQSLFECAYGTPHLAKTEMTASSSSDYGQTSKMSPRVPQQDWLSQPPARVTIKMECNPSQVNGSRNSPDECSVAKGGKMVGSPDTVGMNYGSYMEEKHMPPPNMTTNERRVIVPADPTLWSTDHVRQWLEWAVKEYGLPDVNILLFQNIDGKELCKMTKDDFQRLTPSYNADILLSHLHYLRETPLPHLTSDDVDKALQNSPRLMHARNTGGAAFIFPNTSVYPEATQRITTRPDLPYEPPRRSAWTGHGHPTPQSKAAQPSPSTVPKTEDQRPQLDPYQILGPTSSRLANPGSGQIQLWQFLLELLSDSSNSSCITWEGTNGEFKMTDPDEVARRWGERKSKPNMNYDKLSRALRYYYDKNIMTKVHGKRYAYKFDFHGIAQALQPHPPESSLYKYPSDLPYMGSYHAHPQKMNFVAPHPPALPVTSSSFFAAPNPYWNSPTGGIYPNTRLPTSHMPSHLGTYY
# How it was run: as §1
# [5] = biological target: ELF1 (Homo sapiens, UniProt P32519 1-619); conditions: protein: recombinant; tags: N-terminal GST; dsDNA, one strand shown
# How it was run: as §1
# [6] = biological target: T5, EHF (Homo sapiens, UniProt Q9NZC4 1-300); conditions: protein: recombinant; tags: N-terminal GST; dsDNA, one strand shown
# T5 sequence: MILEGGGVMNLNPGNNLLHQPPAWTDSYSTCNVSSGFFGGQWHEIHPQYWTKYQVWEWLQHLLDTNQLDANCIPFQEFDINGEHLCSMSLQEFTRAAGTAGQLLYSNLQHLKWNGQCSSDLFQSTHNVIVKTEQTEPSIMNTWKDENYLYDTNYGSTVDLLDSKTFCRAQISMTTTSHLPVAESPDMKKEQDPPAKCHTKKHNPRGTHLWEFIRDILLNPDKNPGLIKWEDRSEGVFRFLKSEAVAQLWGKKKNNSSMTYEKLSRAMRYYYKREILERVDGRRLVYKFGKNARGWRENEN
# How it was run: as §1
# [7] = biological target: SPI1 (Homo sapiens, UniProt P17947 1-270); conditions: protein: recombinant; tags: N-terminal GST; dsDNA, one strand shown
# How it was run: as §1
# [8] = biological target: SPIB (Homo sapiens, UniProt Q01892 1-262); conditions: protein: recombinant; tags: N-terminal GST; dsDNA, one strand shown
# How it was run: as §1
# [9] = biological target: T6, ELK3 (Homo sapiens, UniProt P41970 1-407); conditions: protein: recombinant; tags: N-terminal GST; dsDNA, one strand shown
# T6 sequence: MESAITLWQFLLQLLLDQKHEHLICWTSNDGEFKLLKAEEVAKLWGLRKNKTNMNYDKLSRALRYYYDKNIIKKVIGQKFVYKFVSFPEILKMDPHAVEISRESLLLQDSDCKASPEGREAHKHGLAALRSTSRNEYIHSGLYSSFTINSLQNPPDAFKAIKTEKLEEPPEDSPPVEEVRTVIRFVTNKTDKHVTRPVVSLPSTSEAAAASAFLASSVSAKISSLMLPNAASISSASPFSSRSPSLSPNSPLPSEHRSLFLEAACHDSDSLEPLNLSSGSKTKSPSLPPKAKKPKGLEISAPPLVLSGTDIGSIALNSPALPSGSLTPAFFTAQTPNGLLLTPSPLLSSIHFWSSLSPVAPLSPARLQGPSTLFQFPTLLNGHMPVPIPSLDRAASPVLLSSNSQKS
# How it was run: as §1
# [10] = biological target: T7, FEV (Homo sapiens, UniProt Q99581 1-238); conditions: protein: recombinant; tags: N-terminal GST; dsDNA, one strand shown
# T7 sequence: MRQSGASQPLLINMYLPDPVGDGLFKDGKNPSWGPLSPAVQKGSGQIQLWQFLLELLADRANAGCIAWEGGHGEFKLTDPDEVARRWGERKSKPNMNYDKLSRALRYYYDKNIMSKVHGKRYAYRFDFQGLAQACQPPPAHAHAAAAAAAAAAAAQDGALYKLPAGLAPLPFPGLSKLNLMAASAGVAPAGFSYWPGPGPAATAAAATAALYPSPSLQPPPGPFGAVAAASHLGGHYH
# How it was run: as §1
# [11] = biological target: ETV5 (Homo sapiens, UniProt P41161 1-510); conditions: protein: recombinant; tags: N-terminal GST; dsDNA, one strand shown
# How it was run: as §1
# [12] = biological target: HSF1 (Homo sapiens, UniProt Q00613 1-529); conditions: protein: recombinant; tags: N-terminal GST; chain copies: 3; dsDNA, one strand shown
# How it was run: as §1
# [13] = biological target: T8, SPIC (Homo sapiens, UniProt Q8N5J4 1-248); conditions: protein: recombinant; tags: N-terminal GST; dsDNA, one strand shown
# T8 sequence: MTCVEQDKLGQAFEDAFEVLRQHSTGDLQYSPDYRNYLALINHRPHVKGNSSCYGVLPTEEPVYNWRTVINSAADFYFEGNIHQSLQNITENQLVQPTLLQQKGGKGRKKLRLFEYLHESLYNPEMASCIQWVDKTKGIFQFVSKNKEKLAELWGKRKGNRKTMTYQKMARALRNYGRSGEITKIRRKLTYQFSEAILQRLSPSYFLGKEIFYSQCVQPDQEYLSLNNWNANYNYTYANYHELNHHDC
# How it was run: as §1
# [14] = biological target: ELF4 (Homo sapiens, UniProt Q99607 1-663); conditions: protein: recombinant; tags: N-terminal GST; dsDNA, one strand shown
# How it was run: as §1
# [15] = biological target: T9, ELK4 (Homo sapiens, UniProt P28324-2 1-405); conditions: protein: recombinant; tags: N-terminal GST; dsDNA, one strand shown
# T9 sequence: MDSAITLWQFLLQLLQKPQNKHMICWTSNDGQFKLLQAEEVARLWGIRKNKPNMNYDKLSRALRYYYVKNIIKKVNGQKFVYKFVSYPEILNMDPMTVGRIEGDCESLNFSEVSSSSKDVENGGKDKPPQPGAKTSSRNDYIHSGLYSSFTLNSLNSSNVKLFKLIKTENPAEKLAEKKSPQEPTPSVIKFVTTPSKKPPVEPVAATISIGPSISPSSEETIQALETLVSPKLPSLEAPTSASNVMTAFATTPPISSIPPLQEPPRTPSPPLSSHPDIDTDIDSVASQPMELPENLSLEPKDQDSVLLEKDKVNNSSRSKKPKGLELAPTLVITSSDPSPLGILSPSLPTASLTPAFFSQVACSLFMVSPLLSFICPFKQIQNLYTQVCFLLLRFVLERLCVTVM
# How it was run: as §1
# [16] = biological target: T10, ETV2 (Homo sapiens, UniProt O00321 1-342); conditions: protein: recombinant; tags: N-terminal GST; dsDNA, one strand shown
# T10 sequence: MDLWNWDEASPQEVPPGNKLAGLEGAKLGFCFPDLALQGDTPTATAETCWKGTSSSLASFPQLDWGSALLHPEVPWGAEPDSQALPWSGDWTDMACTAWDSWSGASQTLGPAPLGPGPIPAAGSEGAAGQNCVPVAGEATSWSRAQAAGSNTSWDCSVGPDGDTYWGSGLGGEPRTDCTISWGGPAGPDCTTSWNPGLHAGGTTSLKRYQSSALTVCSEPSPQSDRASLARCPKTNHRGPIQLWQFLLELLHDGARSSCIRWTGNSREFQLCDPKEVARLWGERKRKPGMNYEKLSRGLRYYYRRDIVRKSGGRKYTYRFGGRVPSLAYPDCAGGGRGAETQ
# How it was run: as §1
# [17] = biological target: T11, ELF3 (Homo sapiens, UniProt P78545 1-371); conditions: protein: recombinant; tags: N-terminal GST; dsDNA, one strand shown
# T11 sequence: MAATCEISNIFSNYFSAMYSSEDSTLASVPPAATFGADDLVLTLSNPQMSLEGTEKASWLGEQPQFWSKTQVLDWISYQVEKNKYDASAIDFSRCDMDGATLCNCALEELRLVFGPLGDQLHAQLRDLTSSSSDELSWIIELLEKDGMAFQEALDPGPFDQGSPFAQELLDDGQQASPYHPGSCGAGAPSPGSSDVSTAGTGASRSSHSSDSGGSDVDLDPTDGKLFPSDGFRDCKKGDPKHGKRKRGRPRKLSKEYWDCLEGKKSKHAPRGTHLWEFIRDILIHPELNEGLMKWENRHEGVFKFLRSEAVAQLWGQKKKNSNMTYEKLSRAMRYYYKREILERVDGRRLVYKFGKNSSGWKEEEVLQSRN
# How it was run: as §1
# [18] = biological target: CRX (Homo sapiens, UniProt O43186 1-299); conditions: protein: recombinant; tags: N-terminal GST; dsDNA, one strand shown
# How it was run: as §1
# [19] = biological target: ETV1 (Homo sapiens, UniProt P50549 1-477); conditions: protein: recombinant; tags: N-terminal GST; dsDNA, one strand shown
# How it was run: as §1
# Sequence of ETV1 (P50549 whole entry): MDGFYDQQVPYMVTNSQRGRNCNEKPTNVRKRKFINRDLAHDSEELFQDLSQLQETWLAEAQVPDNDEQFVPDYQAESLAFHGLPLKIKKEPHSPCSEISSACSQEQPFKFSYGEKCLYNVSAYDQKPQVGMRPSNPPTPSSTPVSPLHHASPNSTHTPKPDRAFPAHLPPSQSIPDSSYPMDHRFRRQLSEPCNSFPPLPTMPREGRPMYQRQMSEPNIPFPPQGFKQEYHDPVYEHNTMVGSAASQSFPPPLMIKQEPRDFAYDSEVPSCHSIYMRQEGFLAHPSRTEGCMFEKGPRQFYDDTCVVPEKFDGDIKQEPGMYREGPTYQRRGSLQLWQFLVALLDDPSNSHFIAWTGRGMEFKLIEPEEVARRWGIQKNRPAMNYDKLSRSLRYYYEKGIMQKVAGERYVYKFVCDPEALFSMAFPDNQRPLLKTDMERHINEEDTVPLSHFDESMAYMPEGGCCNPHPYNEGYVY
# Sequence of CRX (O43186 whole entry): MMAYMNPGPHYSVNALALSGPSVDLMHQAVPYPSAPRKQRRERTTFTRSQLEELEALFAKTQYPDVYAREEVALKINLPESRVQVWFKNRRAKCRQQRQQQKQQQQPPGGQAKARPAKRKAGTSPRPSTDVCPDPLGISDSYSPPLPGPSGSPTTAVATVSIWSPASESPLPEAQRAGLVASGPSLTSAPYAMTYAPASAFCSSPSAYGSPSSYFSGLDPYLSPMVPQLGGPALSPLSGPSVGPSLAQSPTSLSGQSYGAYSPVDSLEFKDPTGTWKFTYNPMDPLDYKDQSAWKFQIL
# Sequence of ETV5 (P41161 whole entry): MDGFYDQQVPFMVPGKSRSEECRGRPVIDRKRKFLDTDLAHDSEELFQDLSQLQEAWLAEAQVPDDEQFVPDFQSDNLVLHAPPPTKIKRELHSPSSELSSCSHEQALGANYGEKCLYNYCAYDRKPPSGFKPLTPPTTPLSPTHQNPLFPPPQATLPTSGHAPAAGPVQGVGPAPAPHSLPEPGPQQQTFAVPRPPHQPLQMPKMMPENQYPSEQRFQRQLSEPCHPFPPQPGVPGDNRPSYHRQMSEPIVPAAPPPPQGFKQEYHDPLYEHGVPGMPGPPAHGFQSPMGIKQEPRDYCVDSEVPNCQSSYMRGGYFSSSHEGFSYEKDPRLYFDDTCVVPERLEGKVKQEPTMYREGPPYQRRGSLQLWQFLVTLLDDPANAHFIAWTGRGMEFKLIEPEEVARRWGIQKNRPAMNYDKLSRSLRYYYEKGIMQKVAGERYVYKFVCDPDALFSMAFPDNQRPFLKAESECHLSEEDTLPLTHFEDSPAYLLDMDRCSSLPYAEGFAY
# Sequence of HSF1 (Q00613 whole entry): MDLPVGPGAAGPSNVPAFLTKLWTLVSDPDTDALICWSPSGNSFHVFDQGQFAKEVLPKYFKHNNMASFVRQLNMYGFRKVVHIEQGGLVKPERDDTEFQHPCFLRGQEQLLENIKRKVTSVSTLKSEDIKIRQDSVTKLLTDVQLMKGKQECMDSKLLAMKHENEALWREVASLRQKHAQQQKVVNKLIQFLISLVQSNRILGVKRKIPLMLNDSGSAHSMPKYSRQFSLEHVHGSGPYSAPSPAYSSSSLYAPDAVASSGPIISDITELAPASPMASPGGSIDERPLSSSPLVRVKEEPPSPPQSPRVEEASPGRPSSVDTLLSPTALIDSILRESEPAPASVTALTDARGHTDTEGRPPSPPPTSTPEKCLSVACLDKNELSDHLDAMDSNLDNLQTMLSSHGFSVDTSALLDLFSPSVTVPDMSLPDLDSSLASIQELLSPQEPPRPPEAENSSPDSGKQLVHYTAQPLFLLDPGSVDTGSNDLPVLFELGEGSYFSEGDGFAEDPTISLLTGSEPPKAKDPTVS
# Sequence of SPIB (Q01892 whole entry): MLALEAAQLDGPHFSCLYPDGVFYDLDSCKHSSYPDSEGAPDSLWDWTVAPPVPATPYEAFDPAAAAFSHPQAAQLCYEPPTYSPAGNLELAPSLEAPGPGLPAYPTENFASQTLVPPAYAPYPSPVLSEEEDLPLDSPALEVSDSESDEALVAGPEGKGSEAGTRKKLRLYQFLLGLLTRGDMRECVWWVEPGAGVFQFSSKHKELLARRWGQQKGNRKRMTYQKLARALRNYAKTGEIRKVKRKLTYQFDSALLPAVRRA
# Sequence of ELF4 (Q99607 whole entry): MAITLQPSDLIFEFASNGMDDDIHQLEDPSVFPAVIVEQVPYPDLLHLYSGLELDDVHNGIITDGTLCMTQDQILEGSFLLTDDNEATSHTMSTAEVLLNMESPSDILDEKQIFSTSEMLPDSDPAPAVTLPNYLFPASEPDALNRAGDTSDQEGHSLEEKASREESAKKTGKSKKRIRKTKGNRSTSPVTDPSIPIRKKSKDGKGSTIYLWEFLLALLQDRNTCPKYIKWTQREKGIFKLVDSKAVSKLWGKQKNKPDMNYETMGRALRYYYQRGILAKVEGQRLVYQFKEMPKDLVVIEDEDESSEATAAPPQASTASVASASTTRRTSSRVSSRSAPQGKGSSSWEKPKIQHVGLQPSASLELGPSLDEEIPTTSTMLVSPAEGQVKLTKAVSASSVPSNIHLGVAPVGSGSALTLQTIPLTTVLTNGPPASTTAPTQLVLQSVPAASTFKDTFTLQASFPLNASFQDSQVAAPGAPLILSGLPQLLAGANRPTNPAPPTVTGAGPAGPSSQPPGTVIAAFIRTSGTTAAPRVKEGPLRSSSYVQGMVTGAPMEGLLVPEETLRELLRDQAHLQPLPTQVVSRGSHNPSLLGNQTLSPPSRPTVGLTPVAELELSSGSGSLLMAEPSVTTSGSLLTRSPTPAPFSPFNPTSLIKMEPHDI
# Sequence of ELF1 (P32519 whole entry): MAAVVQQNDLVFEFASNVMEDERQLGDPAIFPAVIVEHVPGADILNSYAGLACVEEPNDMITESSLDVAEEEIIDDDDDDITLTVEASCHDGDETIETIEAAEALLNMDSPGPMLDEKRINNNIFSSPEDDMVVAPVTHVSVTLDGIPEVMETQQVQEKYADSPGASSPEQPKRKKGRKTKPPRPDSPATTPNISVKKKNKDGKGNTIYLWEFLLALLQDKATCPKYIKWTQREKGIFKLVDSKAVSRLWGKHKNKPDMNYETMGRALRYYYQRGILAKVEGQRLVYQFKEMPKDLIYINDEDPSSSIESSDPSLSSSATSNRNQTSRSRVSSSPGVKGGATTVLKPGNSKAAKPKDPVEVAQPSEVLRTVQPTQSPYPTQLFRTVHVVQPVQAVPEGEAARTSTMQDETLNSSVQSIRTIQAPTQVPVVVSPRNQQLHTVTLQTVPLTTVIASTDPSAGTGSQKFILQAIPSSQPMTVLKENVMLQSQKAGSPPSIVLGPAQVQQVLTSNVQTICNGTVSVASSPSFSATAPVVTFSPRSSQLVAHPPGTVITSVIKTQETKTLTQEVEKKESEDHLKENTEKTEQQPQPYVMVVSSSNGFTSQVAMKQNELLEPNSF
sequence,measurement,setting,value
ACCTAA,binding signal,[1],"1.19 fold enrichment (6-mer frequency, TF over GST control)"
same,binding signal,[2],"1.08 fold enrichment (6-mer frequency, TF over GST control)"
same,binding signal,[3],"1.17 fold enrichment (6-mer frequency, TF over GST control)"
same,binding signal,[4],"1.13 fold enrichment (6-mer frequency, TF over GST control)"
same,binding signal,[5],"1.18 fold enrichment (6-mer frequency, TF over GST control)"
same,binding signal,[6],"1.12 fold enrichment (6-mer frequency, TF over GST control)"
same,binding signal,[7],"1.2 fold enrichment (6-mer frequency, TF over GST control)"
same,binding signal,[8],"1.19 fold enrichment (6-mer frequency, TF over GST control)"
same,binding signal,[9],"1.2 fold enrichment (6-mer frequency, TF over GST control)"
same,binding signal,[10],"1.12 fold enrichment (6-mer frequency, TF over GST control)"
same,binding signal,[11],"1.22 fold enrichment (6-mer frequency, TF over GST control)"
same,binding signal,[12],"1.21 fold enrichment (6-mer frequency, TF over GST control)"
same,binding signal,[13],"1.21 fold enrichment (6-mer frequency, TF over GST control)"
same,binding signal,[14],"1.27 fold enrichment (6-mer frequency, TF over GST control)"
same,binding signal,[15],"1.13 fold enrichment (6-mer frequency, TF over GST control)"
same,binding signal,[16],"1.17 fold enrichment (6-mer frequency, TF over GST control)"
same,binding signal,[17],"1.2 fold enrichment (6-mer frequency, TF over GST control)"
same,binding signal,[18],"1.57 fold enrichment (6-mer frequency, TF over GST control)"
same,binding signal,[19],"1.18 fold enrichment (6-mer frequency, TF over GST control)"
